Experimental findings from PubChem BioAssay are described below.

Experiment [1] concerns Plasmodium falciparum Sir2 (PF13_0152, Sir2A). Briefly: Plasmodium falciparum Sir2A binding compounds – biochemical, small-molecule microarray, 635 nm fluorescence, primary screen (AID 1098).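 Also: score merges spot fluorescence intensity with its signal-to-noise ratio.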 The note with it: fluorescence 635 nm, higher = more signal.
A short description of experiment [2]: probe aDKK1 binding to arrayed compounds – biochemical, biotinylated probe, 635/667 nm fluorescence, primary screen (AID 1099).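 Also: score merges 667nm spot fluorescence with signal to noise across triplicate slides; reference of the scale not given here.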 The following applies: small-molecule microarray, higher = more signal.
A short description of experiment [3]: probe aCHRDL2 binding to arrayed compounds – biochemical, biotinylated probe, 635/667 nm fluorescence, primary screen (AID 1100). The note with it: small-molecule microarray, higher = more signal.
Experiment [4] can be described thus: change in splice reporter luminescence, either direction, cell-based, HEK293, spliceosome inhibition project, primary screen (AID 1101).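 Also: HEK293 cells carrying a splicing-competent luciferase reporter gene; test concentration not given here.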 The following applies: HEK293 splicing luciferase reporter, 24 h, higher = more signal, called active from +8 up or from −8 down.
For experiment [5], the target named is Fibroblast growth factor 10 (Homo sapiens) (UniProt O15520). As to the kind of experiment: compounds binding fibroblast growth factor 10 – biochemical, small-molecule microarray, 635 nm fluorescence, primary screen (AID 1102). The note with it: FGF10 binding, fluorescence 635 nm, higher = more signal.
Chain of Fibroblast growth factor 10 (Homo sapiens) (O15520 whole entry, looked up): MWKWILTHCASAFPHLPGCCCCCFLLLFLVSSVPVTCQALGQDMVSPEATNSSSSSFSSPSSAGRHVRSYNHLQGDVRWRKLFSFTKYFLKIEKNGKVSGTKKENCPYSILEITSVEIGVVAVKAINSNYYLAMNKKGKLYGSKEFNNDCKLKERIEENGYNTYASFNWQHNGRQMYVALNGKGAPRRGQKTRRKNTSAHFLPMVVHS
Experiment [6] concerns glycogen synthase kinase-3 (GSK3A per assay name; protocol says GSK3B). As to the kind of experiment: compounds binding glycogen synthase kinase-3 – biochemical, small-molecule microarray, 635 nm fluorescence, GSK3A, primary screen (AID 1103). Also: the record names both GSK3A and GSK3B. The following applies: fluorescence 635 nm, higher = more signal.
Experiment [7] concerns the target Epidermal growth factor receptor (Homo sapiens) (UniProt P00533). As to the kind of experiment: compounds binding epidermal growth factor receptor – biochemical, small-molecule microarray, 635 nm fluorescence, primary screen (AID 1104).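 Also: score merges 667 nm emission intensity with spot signal to noise over triplicate slides.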 The note with it: EGFR binding, higher = more signal.
Experiment [8] has as its target Follistatin-related protein 3 (Homo sapiens) (UniProt O95633). As to the kind of experiment: compounds binding follistatin-related protein 3 – biochemical, small-molecule microarray, 635 nm fluorescence, primary screen (AID 1105).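 Also: score merges emission near 667 nm and signal to noise per printed spot across three slides.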 The note with it: FSTL3 binding, higher = more signal.
In experiment [9] the target is Dickkopf-related protein 1 (Homo sapiens) (UniProt O94907). As to the kind of experiment: small molecules binding DKK1 protein – biochemical, small-molecule microarray, 635 nm fluorescence scan, primary screen (AID 1106).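 Also: score merges emission near 667 nm with signal to noise over three replicate slides.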 The following applies: higher = more signal.
Chain of Dickkopf-related protein 1 (Homo sapiens) (O94907 whole entry, looked up): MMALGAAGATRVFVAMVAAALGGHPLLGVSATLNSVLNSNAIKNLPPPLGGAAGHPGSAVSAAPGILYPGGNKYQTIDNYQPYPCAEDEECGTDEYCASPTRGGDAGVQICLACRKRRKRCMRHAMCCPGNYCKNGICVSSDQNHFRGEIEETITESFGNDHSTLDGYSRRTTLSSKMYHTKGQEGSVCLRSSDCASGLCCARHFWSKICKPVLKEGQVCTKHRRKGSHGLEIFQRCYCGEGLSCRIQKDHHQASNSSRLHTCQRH
In experiment [10] the test system is Inhibin beta A chain (activin A). As to the kind of experiment: small molecules binding activin A – biochemical, small-molecule microarray, 635 nm fluorescence scan, primary screen (AID 1107).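 Also: mouse activin A protein probed at 4.33 µg/mL on printed slides; score merges bound-protein fluorescence near 667 nm with spot signal-to-noise.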 The following applies: INHBA, higher = more signal.

Calls of active or inactive are those of the source.

Chain of Follistatin-related protein 3 (Homo sapiens) (O95633 whole entry, looked up): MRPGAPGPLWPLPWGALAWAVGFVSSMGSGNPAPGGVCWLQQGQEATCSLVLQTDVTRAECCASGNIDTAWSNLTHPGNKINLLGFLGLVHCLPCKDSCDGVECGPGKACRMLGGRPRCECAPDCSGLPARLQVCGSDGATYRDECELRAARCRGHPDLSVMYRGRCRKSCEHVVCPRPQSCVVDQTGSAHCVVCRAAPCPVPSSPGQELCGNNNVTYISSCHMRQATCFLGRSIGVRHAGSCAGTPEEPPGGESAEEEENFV
Chain of Epidermal growth factor receptor (Homo sapiens) (P00533 whole entry, looked up): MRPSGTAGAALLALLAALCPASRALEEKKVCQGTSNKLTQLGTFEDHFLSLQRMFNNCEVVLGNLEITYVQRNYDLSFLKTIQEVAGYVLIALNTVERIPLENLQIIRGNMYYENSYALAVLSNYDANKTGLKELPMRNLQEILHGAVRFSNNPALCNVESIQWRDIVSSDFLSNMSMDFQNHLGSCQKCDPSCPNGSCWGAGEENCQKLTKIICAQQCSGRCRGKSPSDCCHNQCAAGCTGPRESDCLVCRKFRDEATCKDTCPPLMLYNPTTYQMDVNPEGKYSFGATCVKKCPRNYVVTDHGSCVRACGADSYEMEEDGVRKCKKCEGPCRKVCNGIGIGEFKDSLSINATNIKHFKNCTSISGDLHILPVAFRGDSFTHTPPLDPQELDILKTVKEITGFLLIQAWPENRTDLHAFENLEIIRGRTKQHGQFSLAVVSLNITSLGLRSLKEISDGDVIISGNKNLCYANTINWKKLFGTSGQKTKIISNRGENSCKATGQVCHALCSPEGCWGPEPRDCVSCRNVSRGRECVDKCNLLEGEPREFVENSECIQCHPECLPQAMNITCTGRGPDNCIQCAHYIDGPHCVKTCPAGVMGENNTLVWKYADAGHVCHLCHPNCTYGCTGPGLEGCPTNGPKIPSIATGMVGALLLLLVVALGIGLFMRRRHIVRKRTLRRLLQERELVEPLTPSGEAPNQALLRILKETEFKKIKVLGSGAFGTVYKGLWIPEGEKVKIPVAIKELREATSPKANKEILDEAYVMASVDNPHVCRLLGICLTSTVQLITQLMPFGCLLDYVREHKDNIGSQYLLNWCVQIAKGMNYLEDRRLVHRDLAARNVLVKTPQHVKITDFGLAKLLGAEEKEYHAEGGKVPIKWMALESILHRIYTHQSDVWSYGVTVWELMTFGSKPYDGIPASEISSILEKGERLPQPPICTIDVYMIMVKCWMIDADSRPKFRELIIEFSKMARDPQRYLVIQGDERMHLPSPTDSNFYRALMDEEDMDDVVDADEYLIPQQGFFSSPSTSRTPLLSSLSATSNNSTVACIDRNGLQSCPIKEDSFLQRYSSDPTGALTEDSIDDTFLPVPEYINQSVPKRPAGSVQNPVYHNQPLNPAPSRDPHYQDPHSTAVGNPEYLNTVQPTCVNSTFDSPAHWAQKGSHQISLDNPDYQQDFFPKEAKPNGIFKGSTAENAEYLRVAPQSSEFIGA

As to `CC(=O)n1cc(C(O)C2C=CC3C(=O)NC(=O)C3N2Nc2ccccn2)c2ccccc21` (stereo not given), the composite z-score was 0.452 in [1]; -0.0908 in experiment [2]; 0.0413 in [3]; 0.168 in experiment [5]; 0.0973 in experiment [6]; 0.523 in experiment [7]. Also, the composite z-score worked out at 0.225 in [8], 0.339 in experiment [9] and 0.709 in experiment [10]. For the same compound, the z-score in experiment [4] was 2.28 (inactive).
For the compound `O=C1C2C=CC(C(O)c3cc(C(F)(F)F)cc(C(F)(F)F)c3)N(Nc3ccccc3)C2C(=O)N1c1ccccc1` (stereo not given), the composite z-score in experiment [1] was 1.24; in experiment [2], 0.723; in [3] it was 0.433; in [5], -0.239; in [6] it was 0.22; in experiment [7] it was -0.303. Besides, the composite z-score in experiment [8] was -0.154; in experiment [9] it was -0.667; in experiment [10] it was 1.01. For the same compound, the z-score in [4] was -2.9 (inactive).
Turning to `COC(=O)C[C@H]1O[C@@H](CCc2ccccc2)[C@@H](C)[C@@H]1[Si](C)(C)c1ccc(OC)cc1`, the composite z-score in experiment [1] is -1.04; in experiment [2] it was -0.0884; in experiment [3] it was -0.149; in [5], -0.587; in experiment [6], -1.04; in experiment [7] it was 0.239. In addition, the composite z-score was -0.232 in experiment [8], 0.149 in experiment [9] and 0.0026 in experiment [10]. In experiment [4], the z-score was 0.0234 (inactive).
Regarding `Cc1ccc(C2C3C(=O)CC4C(=O)N(c5ccccc5)C(=O)C4C3CN2S(=O)(=O)c2ccc(C)cc2)cc1` (stereo not given), the composite z-score in [1] turned out to be 0.0792; in experiment [2], 1.24; in [3], 1.05; in experiment [5] it was 0.924; in experiment [6], 0.816; in experiment [7], 0.381. The composite z-score in [8] was found to be 0.773; in experiment [9], 0.112; in experiment [10], 0.385. Further, the z-score in experiment [4] was 0.495 (inactive).
For `COC(=O)C(CC#Cc1ccc2c(c1)[C@]1(C(=O)N2)[C@H](c2ccccc2OCCO)N2[C@H](c3ccccc3)[C@H](c3ccccc3)OC(=O)[C@H]2[C@@H]1C(N)=O)C(=O)OC`, the composite z-score was determined as 1.54 in experiment [1]; 1.45 in experiment [2]; 0.862 in experiment [3]; 0.376 in experiment [5]; 1 in experiment [6]; 0.241 in experiment [7]. Moreover, the figures for the composite z-score in experiment [8], in experiment [9] and in experiment [10] were 0.412, -0.221 and 0.693, respectively. Also, in [4], the z-score is -3.57 (inactive).
As for `CCCCC(O)C1C=CC2C(=O)N(C)C(=O)C2N1N1CCCCC1` (stereo not given), the composite z-score is 0.933 in experiment [1]; 0.945 in [2]; 0.743 in experiment [3]; 0.546 in [5]; -0.0038 in [6]; 0.229 in experiment [7]. The composite z-score stood at 0.574 in experiment [8], 0.0003 in experiment [9] and 1.42 in experiment [10]. In experiment [4], the z-score is 0.871 (inactive).
As to `O=C1OCCC/C=C\[C@H]2OC34C=CCN(c5ccc6ccccc6c5)C(=O)[C@H]3N(CCCCCO)C(=O)[C@@H]4C12` (stereo not given in full), the composite z-score in experiment [1] is 0.227; in experiment [2], -0.319; in [3] it was 0.364; in experiment [5], -0.862; in experiment [6], -1.35; in [7], -0.756. The composite z-score in experiment [8] was -0.613; in experiment [9], -0.974; in experiment [10] it was 0.633. The z-score in [4] is -0.447 (inactive).
`COC(=O)[C@@]1(Cc2ccc(OC)cc2)[C@H]2c3cc(C(=O)N(C)C)n(Cc4ccc(C(F)(F)F)nc4)c3C[C@H]2CN1C(=O)c1ccccc1`: the composite z-score in [1] was 0.707; in experiment [2], 1.15; in [3], 0.784; in experiment [5], 0.081; in experiment [6], -0.178; in experiment [7], 0.189. The composite z-score in experiment [8] is -0.015; in [9] it was -0.557; in experiment [10] it was 0.663. In addition, the z-score in [4] is -1.59 (inactive).
`C=CCN1C(=O)[C@]2(O[C@H](CCO)[C@@H]([Si](C)(C)c3ccc(OC)cc3)[C@@H]2C)c2cc(N(C=O)c3ccccc3)ccc21`: the composite z-score in [1] was 0.465; in experiment [2], -0.128; in [3], 0.348; in [5], -0.0285; in experiment [6], -0.116; in experiment [7] it was -0.414. Also, the composite z-score in experiment [8] is -0.0666; in experiment [9] it was -0.113; in experiment [10] it was 0.407. For the same compound, the z-score in [4] is -2.19 (inactive).
As to `C=CCN(Cc1ccccc1)C(=O)C(c1cccs1)N(C(=O)/C=C\C(=O)O)c1ccc(CCOCCO)cc1` (stereo not given), the composite z-score in experiment [1] was 1.33; in experiment [2] it was -0.291; in experiment [3], 0.486; in experiment [5] it was -2.15; in experiment [6] it was -1.28; in [7], -1.43. In addition, the figures for the composite z-score in experiment [8], in experiment [9] and in experiment [10] were -1.27, -2.18 and -0.753, respectively. Moreover, the z-score in experiment [4] is -1.2 (inactive).
For `COc1cc(OC)c(C(O)C2C=CC3C(=O)NC(=O)C3N2Nc2ccccn2)cc1Br` (stereo not given), the composite z-score came out at 0.968 in [1]; 0.615 in experiment [2]; 0.483 in [3]; 0.689 in experiment [5]; 0.398 in experiment [6]; 0.807 in [7]. Further, the composite z-score in [8] came out at 0.835; in [9], 0.815; in [10], 0.811. In addition, the z-score in experiment [4] is 0.893 (inactive).
